Screening data deposited in PubChem BioAssay by several laboratories.
In the library only some 2.4% were active in any assay of this set; here they are far more common.
NFkB transloc pot = enhances IL-1B driven NFkB nuclear translocation; activation, % at 2 µM; AID 819; hit rate 0.3% among 94,000; HUVEC IL-1B NFkB p65 nuclear translocation imaging;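 active = activation above 40%, about the mean plus 3 SD, also judged a hit on visual image review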;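 also: percent activation is computed from the nuclear over cytoplasmic p65 intensity ratio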
Pyk2 oligo antag = antagonists of human Pyk2 oligomerization; z-score (the deposit names both 25 µM and 10 µM); Q293 cells, Pyk2 FERM NanoBiT luminescence; hits give low values; hit rate 0.83% among 99,000; AID 1347419;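 active = Z-score of -3 or lower, scaled per plate to the spread of control and sample wells; inactive = z-score above -3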;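 also: negative z-score means lost luminescence so less FERM oligomerization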
Target sequence (Q14289 whole entry, looked up): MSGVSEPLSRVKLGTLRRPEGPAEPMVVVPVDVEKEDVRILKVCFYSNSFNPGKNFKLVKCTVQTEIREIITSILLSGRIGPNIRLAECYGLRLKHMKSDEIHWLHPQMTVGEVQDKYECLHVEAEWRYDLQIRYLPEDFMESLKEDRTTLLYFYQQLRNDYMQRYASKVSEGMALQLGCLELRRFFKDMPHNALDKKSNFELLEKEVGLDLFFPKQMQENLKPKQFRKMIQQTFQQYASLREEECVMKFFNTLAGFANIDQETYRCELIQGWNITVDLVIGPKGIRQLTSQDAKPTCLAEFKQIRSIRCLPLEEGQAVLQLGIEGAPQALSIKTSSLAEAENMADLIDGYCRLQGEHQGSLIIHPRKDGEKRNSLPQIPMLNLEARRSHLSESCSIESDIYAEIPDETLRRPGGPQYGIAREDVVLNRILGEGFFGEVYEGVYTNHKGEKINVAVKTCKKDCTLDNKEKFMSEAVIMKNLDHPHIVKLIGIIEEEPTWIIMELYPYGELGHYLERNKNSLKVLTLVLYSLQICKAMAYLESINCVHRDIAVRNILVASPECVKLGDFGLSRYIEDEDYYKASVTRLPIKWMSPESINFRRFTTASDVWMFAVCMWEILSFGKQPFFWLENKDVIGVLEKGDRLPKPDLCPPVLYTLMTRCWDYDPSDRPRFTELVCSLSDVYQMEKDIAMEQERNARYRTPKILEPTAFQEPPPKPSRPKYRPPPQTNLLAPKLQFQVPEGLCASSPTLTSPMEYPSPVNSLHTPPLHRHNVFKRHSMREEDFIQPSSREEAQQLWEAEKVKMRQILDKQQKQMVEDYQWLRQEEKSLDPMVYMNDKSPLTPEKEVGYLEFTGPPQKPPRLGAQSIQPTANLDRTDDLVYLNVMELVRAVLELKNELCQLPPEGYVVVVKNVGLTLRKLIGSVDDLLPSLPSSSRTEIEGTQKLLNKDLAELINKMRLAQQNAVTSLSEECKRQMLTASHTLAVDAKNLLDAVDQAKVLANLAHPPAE
JNK3 blocker = JNK3 (human) kinase inhibition; hit rate 0.61% among 60,000; purified JNK3 kinase activity, HTS; AID 746; inhibition, % at 8 µM; in the data active = inhibition above about 17%
IL1B cytotox = HUVEC cytotoxicity counter-screen, IL-1B stimulated; cell count reduction, % at 2 µM; HUVEC cell count loss, Hoechst imaging; hit rate 0.41% among 94,000;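 active = cell count reduction more than 3 SD above the screen-wide mean, cut at about 70% in these data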
FAK inh = FAK (human) kinase inhibition | hit rate 0.84% among 97,000 | AID 727 | biochemical FAK kinase activity assay | inhibition, %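 (tested at 7 µM)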
IL1B NFkB inh = blocks IL-1B driven NFkB nuclear translocation in HUVEC cells. HUVEC IL-1B NFkB p65 nuclear translocation imaging. inhibition, % at 2 µM. hit rate 0.43% among 94,000;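 active = inhibition above about 30% together with a positive call from visual inspection of the well image, limit read from the data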;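 also: nuclear over cytoplasmic p65 intensity ratio measured by imaging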
FAK inh confirm = confirmation of human focal adhesion kinase (FAK) inhibitors | shares compounds with FAK inh | inhibition, % at 7 µM | FAK kinase biochemical inhibition assay | hit rate 28% among 750
Of the large screens only hits and unclear results are named; the others gave an inactive call (follow-up assays come after a bar, where shown). Rule as the data show it, unless noted: active = inhibition above about 19%; inactive = the rest.

CC(C)(C)N1C(=O)Cc2c1nc(N)c1c(N)nc(N3CCCCC3CO)c(C#N)c21 (centres undefined)	FAK inh 55.9 | FAK inh confirm inactive
Cn1c(SCC(=O)C(C)(C)C)nnc1-c1cccnc1	none
COC(=O)c1cc(Nc2ncnc3c2cnn3-c2ccccc2)cc(C(=O)OC)c1	none (no result: NFkB transloc pot, Pyk2 oligo antag, IL1B cytotox, FAK inh, IL1B NFkB inh)
Cc1ccc(NC(=O)Cn2cncc2-c2ccc([N+](=O)[O-])cc2)cc1C	FAK inh 24.4 (no result: JNK3 blocker) | FAK inh confirm inactive
CCOc1ccc(C(=O)Nc2nncs2)cc1OCC	none (no result: NFkB transloc pot, IL1B cytotox, IL1B NFkB inh)
c1ccc(-c2nccc(-c3ccc(-n4cnc5ccccc54)cc3)n2)cc1	FAK inh 86.0 (no result: JNK3 blocker) | FAK inh confirm 80.7
COCCNC(=O)c1ccc2c(=O)n(Cc3ccco3)c(SCC(=O)NC3CCCCC3)nc2c1	FAK inh 32.7 (no result: JNK3 blocker) | FAK inh confirm inactive
COC(=O)c1cc(COc2ccc3oc(C)c(C(=O)OC)c3c2)c(C)o1	none
Cc1ccsc1C=Nc1ccc(O)cc1	FAK inh 50.4 | FAK inh confirm inactive
N#Cc1c(-c2ccc3c(c2)OCO3)ccn2nc(-c3cccc(C(F)(F)F)c3)nc12	none (no result: JNK3 blocker)
CCCCOc1[nH]c2nc(-c3ccco3)n(Cc3ccco3)c(=N)c2c1C#N	none
CCc1nc(NCc2cccnc2)c2oc3ccccc3c2n1	FAK inh 20.2 (no result: NFkB transloc pot, JNK3 blocker, IL1B cytotox, IL1B NFkB inh) | FAK inh confirm inactive
Cc1ccc2nc(-c3ccc(SCC(=O)O)nc3)[nH]c2c1	none
Cc1ccc(N2C(=O)[C@@H]3[C@H](C2=O)C2c4ccccc4C=CN2[C@@H]3C(=O)c2ccco2)cc1 (some centres undefined)	FAK inh 32.2 | FAK inh confirm inactive
Cc1ccc2c(CC(=O)OCc3cc(=O)n4c(n3)sc3ccccc34)coc2c1	FAK inh 22.6 (no result: JNK3 blocker) | FAK inh confirm inactive
Cc1ccccc1OCC(=O)NNC(=O)c1ccc(-c2ccccc2)cc1	FAK inh 20.4 (no result: JNK3 blocker) | FAK inh confirm inactive
O=C(N/N=C/C=C/c1ccc([N+](=O)[O-])cc1)c1cccs1	FAK inh 55.9 (no result: JNK3 blocker) | FAK inh confirm 21.4
O=c1[nH]c(=O)n(Cc2ccco2)c2c1C(C(F)(F)F)(C(F)(F)F)N=C(C1CCCCC1)N2	none
COc1ccc2c3c(cccc13)NN=C2C	FAK inh 84.1, IL1B NFkB inh 30.4 (no result: Pyk2 oligo antag) | FAK inh confirm inactive
CCC1S/C(=C(\C#N)C(=O)NCc2ccco2)N(c2ccc(F)cc2)C1=O (centres undefined)	none
COC(=O)C1=C(C)Nc2nnnn2C1c1ccco1 (centres undefined)	none
COc1ccc(-c2nnc(SC(C)C(=O)Nc3nccs3)n2-c2ccccc2)cc1OC (centres undefined)	FAK inh 49.2 | FAK inh confirm inactive
CC(C(=O)NC1CCCC1)N(C(=O)c1snc(C(N)=O)c1N)c1ccc2c(c1)OCCO2 (centres undefined)	FAK inh 21.2 | FAK inh confirm inactive
Cc1ccc2nc3c(cc(C(N)=S)c(=N)n3CCCOC(C)C)c(=O)n2c1	FAK inh 28.3 | FAK inh confirm inactive
CCCCc1nc2n[nH]c(N)c2c2c1CCC2	FAK inh 19.9 | FAK inh confirm inactive
Cc1ccc(C(=O)COC(=O)c2ccc3c(c2)C(=O)N(c2cccc4ncccc24)C3=O)cc1C	FAK inh 38.9 (no result: JNK3 blocker) | FAK inh confirm 22.6
CN(C(=O)c1ccc(Cl)c(S(=O)(=O)N2CCOCC2)c1)c1ccccc1C(=O)O	none
O=C(CNC(=O)c1ccccc1)NC1(C(=O)NC2CCCC2)CCCCC1	none
c1ccc(-c2ccc(OCCOCCn3cncn3)cc2)cc1	none
O=[N+]([O-])c1ccc(N/N=C/c2c[nH]c3ccccc23)c(S(=O)(=O)Nc2ccc(Cl)cc2)c1	none (no result: JNK3 blocker)
CCN(C(=O)COc1ncnc2ccc(Br)cc12)C1CCS(=O)(=O)C1 (centres undefined)	none
CSc1nncc(=O)[nH]1	none
Cc1ccc(NC(=O)CSc2nc3ccccc3c3nc(CCc4c(C)n[nH]c4C)nn23)cc1F	FAK inh 21.1 (no result: JNK3 blocker) | FAK inh confirm inactive
Brc1ccc2ncnc(Nc3ccc(N4CCOCC4)cc3)c2c1	FAK inh 20.5 | FAK inh confirm inactive
CCOC(=O)c1ccc(NC(=O)CSc2nc(NC(=O)c3ccccc3)c3c(C)c(C)oc3n2)cc1	FAK inh 27.2 (no result: JNK3 blocker) | FAK inh confirm inactive
O=C(COc1ncnc2ccc(Br)cc12)Nc1ccc(N2CCOCC2)cc1	none
COc1cc(C2Nc3ccc4ncccc4c3C3=C2C(=O)CCC3)cc(OC)c1O (centres undefined)	FAK inh 47.9 | FAK inh confirm 28.8
CC(=O)N(/N=C1\Sc2ccccc2C1=O)c1ccccc1C	FAK inh 21.7 (no result: JNK3 blocker) | FAK inh confirm inactive
CCCSC1=N/C(=C\C=C\c2ccco2)C(=O)S1	FAK inh 24.5 | FAK inh confirm inactive
Nc1ccc2c(c1)C(=O)C(=O)c1ccccc1-2	Pyk2 oligo antag -4.09, FAK inh 57.2 (no result: JNK3 blocker) | FAK inh confirm 57.8
CCOc1cc(C2C(C(=O)OC)=C(C)N=C3SC(C)C(=O)N32)ccc1OC(C)=O (centres undefined)	none
COc1ccc(-c2nnc(SC(C)C(=O)Nc3nccs3)n2Cc2ccccc2)cc1OC (centres undefined)	none (no result: JNK3 blocker)
O=C(CSc1nc2ccccc2c(=O)n1Cc1ccco1)N1CCCCCC1	FAK inh 36.0 | FAK inh confirm inactive
CN(CCO)c1nc(N)c2c(N)nc3c(c2c1C#N)CC(=O)N3C1CCCC1	FAK inh 35.2 (no result: Pyk2 oligo antag, JNK3 blocker) | FAK inh confirm inactive
CC(C)=CC1C(C(=O)Nc2ccc(Br)cn2)C1(C)C (centres undefined)	FAK inh 26.8 | FAK inh confirm inactive
COCCCn1c(=N)c(C(N)=S)cc2c(=O)n3cccc(C)c3nc21	none (no result: NFkB transloc pot, Pyk2 oligo antag, IL1B cytotox, FAK inh, IL1B NFkB inh)
Cc1ccc(/C=N\Nc2nc3ccc(Cl)cc3[nH]2)o1	FAK inh 21.4 (no result: JNK3 blocker) | FAK inh confirm inactive
O=C(Cn1nnc2ccccc21)NCc1ccccc1	none
CCCCc1cc(=O)oc2cc(C)c(CN3CCCC3)c(O)c12	FAK inh 20.8 | FAK inh confirm inactive
COC(=O)c1cc(OC)c(OC)cc1NC(=O)c1cc(-c2ccccc2)nc2ccccc12	FAK inh 21.4 (no result: JNK3 blocker) | FAK inh confirm inactive
Cc1cccc(C)c1NC(=O)CSc1nnc(-c2ccco2)c(-c2ccco2)n1	FAK inh 35.4 (no result: JNK3 blocker) | FAK inh confirm inactive
CC(C)Cc1nc2n[nH]c(N)c2c2c1CCC2	FAK inh 19.0 | FAK inh confirm inactive
O=C1Cc2ccccc2C(=O)N1CCc1ccccc1	FAK inh 39.8 (no result: Pyk2 oligo antag) | FAK inh confirm 37.0
O=C(c1cccs1)N1CCN(S(=O)(=O)c2ccccc2)CC1	none (no result: JNK3 blocker)
CCCc1nc2n[nH]c(N)c2c2c1COC(C)(C)C2	none
